Reference: PubChem BioAssay AID651640 (Broad Institute, 2012)
Several values for one entry are separate records, joined by “and”; a condition that tells them apart may be missing. Equal entries are not always repeated. In all, about 350,000 compounds went through this assay and about 6,000 (1.7%) were called active. About 5% were inconclusive and are not listed. Rule as the data show it: active = CPE inhibition above about 20% (passing the limit was not always enough); inconclusive = no clear call, values can overlap the other calls; tested in BHK-21 cells. For the sample, actives were picked, then their nearest neighbours and some compounds at random. Some structures have more than one record in an assay (separate samples or runs), and their calls can disagree.

experiment: protection of cells from dengue 2 killing – plate reader, single concentration, primary screen (AID 651640); conditions: DENV2-infected cells, cytopathic effect rescue, at 9.99 µM, stronger effect = higher value;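 also: 0% = median of neutral control wells and 100% = median of positive control wells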

Row | Structure (SMILES) | CPE inhibition
1 | O=C(N[C@H]1CC[C@@H](CCNS(=O)(=O)Cc2ccccc2)O[C@H]1CO)c1ccccc1F | 5.12% (inactive)
2 | CNC(=O)C[C@@H]1CC[C@@H]2[C@@H](COc3ccc(NC(=O)c4ccc(F)cc4)cc3C(=O)N2C)O1 | -2.03% (inactive)
3 | COc1ccccc1C#Cc1ccc([C@@H]2[C@@H](CO)N(C(=O)C3CC3)[C@H]2C#N)cc1 | 1.77% (inactive)
4 | COc1cccc(S(=O)(=O)N2C[C@@H](O)COC[C@H]3O[C@H](CC(=O)N4CCCCC4)CC[C@@H]32)c1 | -9.51% (inactive)
5 | CO[C@H]1CN(C)C(=O)c2ccc(NC(=O)C3CC3)cc2OC[C@H](C)N(CCc2ccccc2)C[C@@H]1C | 4.92% (inactive)
6 | COc1ccc(CNC(=O)COC(=O)CCS(=O)(=O)c2ccc(C)cc2)cc1OC | -2.46% (inactive)
7 | Cc1ccc(S(=O)(=O)NCC[C@H]2CC[C@@H](NS(=O)(=O)c3ccccc3Cl)[C@H](CO)O2)cc1 | -7.15% (inactive)
8 | Cc1noc(C)c1NC(=O)Nc1ccc2c(c1)CC(=O)N([C@H](C)CO)C[C@@H](C)[C@H](CN(C)S(=O)(=O)c1cccs1)O2 | 5.9% (inactive)
9 | CCOC(=O)NNc1cc(C(F)(F)F)ccn1 | -1.25% (inactive)
10 | COc1ccc(S(=O)(=O)N(C)C[C@H]2OCCCC[C@H](C)Oc3ccc(NS(=O)(=O)c4c(C)noc4C)cc3C(=O)N([C@@H](C)CO)C[C@@H]2C)cc1 | -3.17% (inactive)
11 | CN1OC[C@@H]2CN(C(=O)c3ccc(-c4ccccc4)cc3)[C@H](c3ccc(-c4cccc(F)c4)cc3)C[C@@H]21 | -4.1% (inactive)
12 | O=C(O)/C=C/c1ccc(OCCCF)cc1 | -4.88% (inactive)
13 | C[C@@H]1CN([C@@H](C)CO)C(=O)c2cccc(NC(=O)NC3CCCCC3)c2O[C@@H]1CN(C)CC1CCCCC1 | 12.9% (inactive)
14 | C[C@@H]1CCCCO[C@H](CN(C)Cc2ccc3c(c2)OCO3)[C@H](C)CN([C@@H](C)CO)C(=O)c2cc(NS(=O)(=O)c3cccs3)ccc2O1 | -2.06% (inactive) and 0.641% (inactive)
15 | C[C@@H]1CN([C@H](C)CO)C(=O)c2cc(NS(=O)(=O)c3cccs3)ccc2O[C@@H](C)CCCCO[C@@H]1CN(C)S(=O)(=O)c1cccs1 | -4.08% (inactive)
16 | C/C=C/c1ccc2c(c1)O[C@H](CN(C)C(=O)c1ccc3c(c1)OCO3)[C@@H](C)CN([C@H](C)CO)S2(=O)=O | 19.1% (inactive)
17 | O=C(Nc1ccc(C(F)(F)F)cc1)N[C@@H]1CC[C@H](CCNC(=O)c2ccccc2F)O[C@@H]1CO | 5.46% (inactive)
18 | O=C(Cc1ccncc1)N1C[C@@H]2N[C@H](C1)C2c1ccc(-c2ccc(F)cc2)cc1 (stereo partly drawn) | 21.5% (active)
19 | O=C(C[C@@H]1C=C[C@@H](NC(=O)c2ccccn2)[C@@H](CO)O1)NCc1cc(F)cc(F)c1 | -1.09% (inactive)
20 | C[C@@H]1CN([C@H](C)CO)C(=O)c2cc(NS(C)(=O)=O)ccc2O[C@@H]1CN(C)S(C)(=O)=O | -0.244% (inactive)
21 | O=S(=O)(NCC[C@H]1CC[C@@H](NS(=O)(=O)c2ccccc2Cl)[C@@H](CO)O1)c1ccc(Cl)cc1 | -9.23% (inactive)

Row | Structure (SMILES) | CPE inhibition
22 | C[C@@H]1CCCCO[C@@H](CN(C)S(=O)(=O)c2cccs2)[C@@H](C)CN([C@H](C)CO)C(=O)c2cc(NC(=O)Nc3ccc4c(c3)OCO4)ccc2O1 | -1.49% (inactive)
23 | O=C(c1cccnc1)N(c1cc2sc(=O)oc2c2ccccc12)S(=O)(=O)c1ccccc1 | -6.54% (inactive)
24 | C[C@H](CO)N1C[C@H](C)[C@@H](CN(C)Cc2ccc(C(F)(F)F)cc2)OCCCC[C@H](C)Oc2ccc(NC(=O)C3CCCCC3)cc2C1=O | -1.83% (inactive)
25 | C[C@@H]1CN([C@H](C)CO)C(=O)c2cc(NC(=O)Cc3ccccc3)ccc2O[C@@H]1CN(C)CC1CCCCC1 | -0.335% (inactive)
26 | O=S(=O)(c1ccccc1)N1CC[C@@H]2[C@@H](CO)Nc3ccc(C#Cc4cccc(F)c4)cc3[C@@H]21 | 1.91% (inactive)
27 | CN1OC[C@@H]2CN(C(=O)C(C)(C)C)[C@H](c3ccc(-n4ccnc4)cc3)C[C@@H]21 | -4.59% (inactive)
28 | Cc1ccccc1C1=NC(C(F)(F)F)(C(F)(F)F)c2c(n(-c3ccc(F)cc3)c(=O)[nH]c2=O)N1 | 22.3% (active)
29 | COc1ccccc1CN1[C@@H]2CNC[C@H]1C2c1ccc(-c2cccc(C#N)c2)cc1 (stereo partly drawn) | 9% (inactive) and 53.2% (active)
30 | COc1ccc2c3c(n(C)c2c1)[C@@H](CO)N(C(C)=O)CC31CCN(Cc2nccs2)CC1 | -1.04% (inactive)
31 | C[C@@H]1CN([C@H](C)CO)C(=O)c2cccc(NC(=O)Nc3cccc4ccccc34)c2O[C@@H]1CN(C)C(=O)Nc1cccc2ccccc12 | 4.21% (inactive)
32 | C[C@@H]1CN([C@H](C)CO)C(=O)c2cc(NC(=O)c3ccccc3)ccc2O[C@@H](C)CCCCO[C@H]1CN(C)S(=O)(=O)c1ccccc1 | -7.35% (inactive)
33 | CCCCN(C)CCCNC(=O)c1cc(-c2cccs2)nc2ccccc12 | 41.4% (active)
34 | CCOC(=O)[C@H]1[C@H]2COc3cc(OC)ccc3[C@@H]2N2C(=O)CN(Cc3ccc(Cl)cc3)C(=O)[C@@]12C | -5.6% (inactive)
35 | Cc1cccc(S(=O)(=O)N2CC[C@@H]3[C@H]2c2cc(C#Cc4ccc(F)cc4)ccc2N[C@@H]3CO)c1 | 65.6% (active)
36 | COc1ccc2c3c([nH]c2c1)[C@H](CO)N(Cc1nccs1)CC31CCN(C(=O)C2CCC2)CC1 | -3.4% (inactive)
37 | Cc1ccc(S(=O)(=O)Nc2ccc3c(c2)C(=O)N([C@H](C)CO)C[C@H](C)[C@H](CN(C)Cc2ccc(Cl)c(Cl)c2)O3)cc1 | -4.04% (inactive)
38 | CCOC(=O)[C@H]1[C@H]2COc3ccccc3[C@@H]2N2C(=O)CN(Cc3ccccc3)C(=O)[C@@]12C | 95% (active)
39 | Nc1c(C(=O)c2cccs2)sc2nsc(SCCN3CCCCC3)c12 | 29.4% (active)
40 | C[C@@H]1CN([C@H](C)CO)C(=O)c2cc(NC(=O)Nc3cccc4ccccc34)ccc2O[C@@H](C)CCCCO[C@H]1CN(C)S(=O)(=O)c1cccs1 | -15.6% (inactive)
41 | CO[C@@H]1CN(C)C(=O)c2ccc(NC(=O)C3CC3)cc2OC[C@H](C)N(C(C)=O)C[C@H]1C | 7.67% (inactive)
42 | CN(C)CC(=O)N1CC2(C1)[C@H](c1ccccc1)[C@@H](CO)N2C(=O)C1CCCCC1 | -1.45% (inactive)

Row | Structure (SMILES) | CPE inhibition
43 | Cc1noc(C)c1S(=O)(=O)N(C)C[C@@H]1OCCCC[C@H](C)Oc2ccc(NC(=O)Nc3ccc4c(c3)OCO4)cc2C(=O)N([C@H](C)CO)C[C@@H]1C | -3.84% (inactive)
44 | COC(=O)N1Cc2ccnnc2CC1c1ccccc1Br (stereo not drawn) | -2.73% (inactive)
45 | Cc1noc(C)c1NC(=O)N(C)C[C@H]1Oc2ccc(NS(=O)(=O)c3ccc(Cl)cc3)cc2CC(=O)N([C@H](C)CO)C[C@@H]1C | -8.56% (inactive)
46 | CC1(C)CC(=O)C=C(c2ccc(Cl)c(C(F)(F)F)c2)C1 | 1.16% (inactive)
47 | CO[C@@H]1CN(C)C(=O)c2cc(NC(=O)C3CCCC3)ccc2OC[C@H](C)N(C)C[C@@H]1C | 4.63% (inactive)
48 | Cc1noc(C)c1S(=O)(=O)Nc1ccc2c(c1)CC(=O)N([C@@H](C)CO)C[C@H](C)[C@H](CN(C)C(=O)Nc1ccccc1)O2 | -4.97% (inactive)
49 | CC(C)CC#Cc1ccc2c(c1)O[C@H](CN(C)C(=O)CC1CC1)[C@@H](C)CN([C@@H](C)CO)S2(=O)=O | 0.266% (inactive)
50 | COc1ccc(C2CC(c3cccs3)=NN2C(=O)CCC(=O)O)cc1OC (stereo not drawn) | 36.9% (active)
51 | COc1cc2c(cc1OC)CN(CC(=O)Nc1ccc(F)cc1)CC2 | -5.5% (inactive)
52 | O=C(NC1Cc2ccccc2C1)[C@H]1[C@H](CO)[C@H]2Cn3c(ccc(C4=CCCCC4)c3=O)[C@H]2N1CC1CC1 | 39.5% (active)
53 | Cc1ccc(S(=O)(=O)Nc2ccc3c(c2)C(=O)N([C@@H](C)CO)C[C@@H](C)[C@@H](CN(C)Cc2ccncc2)O3)cc1 | 2.98% (inactive)
54 | COc1cccc(-c2ccc(C3[C@H]4CNC[C@@H]3N4C(=O)Nc3ccc(F)cc3)cc2)c1 (stereo partly drawn) | -1.4% (inactive) and 18.6% (inactive)
55 | Cc1cccc([C@H]2[C@@H]3C=CC[C@@H](C)[C@@H]3C(=O)N2Cc2ccccc2)c1 | -1.21% (inactive)
56 | O=C(Nc1nnc(-c2ccccc2)o1)c1cc(-c2cccs2)nc2ccccc12 | -13.1% (inactive)
57 | C/C=C/c1ccc([C@@H]2[C@H](CO)N(CC3CCCC3)C23CN(C(=O)CC)C3)cc1 | 2.47% (inactive)
58 | CCOC(=O)N1CCN(Cc2nc3cc(NC(C)=O)ccc3n2C)CC1 | -3.68% (inactive)
59 | CCCNC(=O)C[C@@H]1CC[C@H]2[C@H](COc3ccc(NC(=O)c4ccc(Cl)cc4)cc3C(=O)N2C)O1 | -2.04% (inactive)
60 | COc1ccc(CN2[C@@H](CC(=O)O)c3cc(F)ccc3S2(=O)=O)cc1 | -4.72% (inactive)
61 | COc1cccc(S(=O)(=O)N[C@H]2CC[C@@H](CC(=O)NCc3ccc(F)cc3)O[C@@H]2CO)c1 | 2.23% (inactive)
62 | O=C(/C=C(O)/C=C/c1ccc(O)cc1)/C=C/c1ccc(O)cc1 | 61.1% (active)
63 | CCC(=O)N1C[C@@H](O)COC[C@H]2O[C@H](CC(=O)NCC3CCCCC3)CC[C@@H]21 | -3.58% (inactive)
